Results as given in PubChem BioAssay (Tox21).
Inconclusive results are not listed. A call without a number means that no potency is given here. Unmarked numbers belong to inactive results. Active and inactive are the calls of the source. Calls follow the shape of the dose curve; as a rule, active = well fitted curve in the direction sought with a large enough effect in the repeat runs; inconclusive = weak or mixed curves; inactive = no such curve, though single readings can be large; an effect the other way counts as inactive or inconclusive.

What was measured:
[1] = target: Cytochrome P450 2C9 (Homo sapiens) (UniProt P11712); assay: Cytochrome P450 Family 2 Subfamily C Member 9 (CYP2C9) small molecule antagonists: luciferase reporter qHTS assay (AID 1671198); also: potency is read from the fitted curve at half-maximal effect; as to activity change, negative = inhibition: series mostly up to about 120 µM
Procedure, shortened: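 P450-Glo proluciferin substrate with CYP2C9 enzyme; 10 min RT preincubation, then NADPH regeneration 1 h at 37C; luciferin detection reagent 20 min RT, luminescence in relative luminescence units.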

[2] = target: Cytochrome P450 1A2 (Homo sapiens) (UniProt P05177); assay: Cytochrome P450 Family 1 Subfamily A Member 2 (CYP1A2) small molecule antagonists: luciferase reporter qHTS assay (AID 1671199); also: potency is read from the fitted curve at half-maximal effect; as to activity change, negative = inhibition: series mostly up to about 120 µM
Procedure, shortened: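 Luminescence readout (relative luminescence units) after luciferin detection reagent, 20 min RT. Preceded by 1 h room-temperature CYP1A2 reaction with NADPH regeneration solution following 10 min compound preincubation with enzyme and proluciferin substrate. Furafylline positive control.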

[3] = target: Voltage-gated inwardly rectifying potassium channel KCNH2 (Homo sapiens) (UniProt Q12809); assay: Human Ether-a-go-go-Related Gene (hERG) channel small molecule antagonists: fluorescence cell-based qHTS assay (AID 1671200);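 also: hERG-expressing U2OS cells given a thallium stimulus after FluxOR II dye loading; series mostly up to about 77 µM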
Procedure, shortened: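 Fluorescence at 540 nm emission (480 nm excitation) was recorded kinetically for 2 min at 1-second intervals once the thallium-containing stimulus reached cells previously loaded with FluxOR II dye.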

[4] = target: Cytochrome P450 3A4 (Homo sapiens) (UniProt P08684); assay: Cytochrome P450 Family 3 Subfamily A Member 4 (CYP3A4) small molecule antagonists: luciferase reporter qHTS assay (AID 1671201); also: potency is read from the fitted curve at half-maximal effect; as to activity change, negative = inhibition: series mostly up to about 120 µM
Procedure, shortened: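 qHTS, 1536-well. CYP3A4 + proluciferin substrate, cpd 10 min RT → NADPH regen 1 h RT → detection reagent 20 min → luminescence (RLU). Ketoconazole positive control.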
Also: nearly all actives have a fitted effect of over 50% in size.

Sequence of Cytochrome P450 1A2 (Homo sapiens) (P05177 whole entry, looked up): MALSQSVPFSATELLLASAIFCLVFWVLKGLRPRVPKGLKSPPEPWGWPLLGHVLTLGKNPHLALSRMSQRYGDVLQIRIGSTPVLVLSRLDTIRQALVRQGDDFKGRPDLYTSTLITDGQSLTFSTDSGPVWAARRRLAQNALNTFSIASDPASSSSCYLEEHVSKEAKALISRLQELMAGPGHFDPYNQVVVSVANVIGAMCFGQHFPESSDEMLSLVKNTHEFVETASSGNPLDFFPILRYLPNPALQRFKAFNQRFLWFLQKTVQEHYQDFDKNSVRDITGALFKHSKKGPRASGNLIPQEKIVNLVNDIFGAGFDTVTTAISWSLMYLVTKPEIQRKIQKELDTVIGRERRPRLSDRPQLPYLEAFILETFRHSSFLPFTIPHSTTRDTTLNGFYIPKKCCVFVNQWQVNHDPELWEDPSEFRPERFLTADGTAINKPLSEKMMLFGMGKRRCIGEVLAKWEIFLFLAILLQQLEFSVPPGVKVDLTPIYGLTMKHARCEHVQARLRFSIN
Sequence of Cytochrome P450 3A4 (Homo sapiens) (P08684 whole entry, looked up): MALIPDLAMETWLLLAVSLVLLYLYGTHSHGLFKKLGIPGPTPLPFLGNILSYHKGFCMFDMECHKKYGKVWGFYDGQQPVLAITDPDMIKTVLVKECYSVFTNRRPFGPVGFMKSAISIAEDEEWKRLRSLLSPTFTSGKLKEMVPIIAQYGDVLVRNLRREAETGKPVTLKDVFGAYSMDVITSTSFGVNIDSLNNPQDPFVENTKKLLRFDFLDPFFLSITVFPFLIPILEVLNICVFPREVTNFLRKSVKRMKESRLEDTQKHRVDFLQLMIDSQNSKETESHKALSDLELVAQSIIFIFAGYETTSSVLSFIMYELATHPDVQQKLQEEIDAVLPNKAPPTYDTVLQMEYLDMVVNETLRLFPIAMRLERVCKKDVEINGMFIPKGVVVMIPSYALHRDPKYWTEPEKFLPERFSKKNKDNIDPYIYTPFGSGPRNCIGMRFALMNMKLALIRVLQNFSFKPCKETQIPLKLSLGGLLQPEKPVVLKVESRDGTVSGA
Sequence of Voltage-gated inwardly rectifying potassium channel KCNH2 (Homo sapiens) (Q12809 whole entry, looked up): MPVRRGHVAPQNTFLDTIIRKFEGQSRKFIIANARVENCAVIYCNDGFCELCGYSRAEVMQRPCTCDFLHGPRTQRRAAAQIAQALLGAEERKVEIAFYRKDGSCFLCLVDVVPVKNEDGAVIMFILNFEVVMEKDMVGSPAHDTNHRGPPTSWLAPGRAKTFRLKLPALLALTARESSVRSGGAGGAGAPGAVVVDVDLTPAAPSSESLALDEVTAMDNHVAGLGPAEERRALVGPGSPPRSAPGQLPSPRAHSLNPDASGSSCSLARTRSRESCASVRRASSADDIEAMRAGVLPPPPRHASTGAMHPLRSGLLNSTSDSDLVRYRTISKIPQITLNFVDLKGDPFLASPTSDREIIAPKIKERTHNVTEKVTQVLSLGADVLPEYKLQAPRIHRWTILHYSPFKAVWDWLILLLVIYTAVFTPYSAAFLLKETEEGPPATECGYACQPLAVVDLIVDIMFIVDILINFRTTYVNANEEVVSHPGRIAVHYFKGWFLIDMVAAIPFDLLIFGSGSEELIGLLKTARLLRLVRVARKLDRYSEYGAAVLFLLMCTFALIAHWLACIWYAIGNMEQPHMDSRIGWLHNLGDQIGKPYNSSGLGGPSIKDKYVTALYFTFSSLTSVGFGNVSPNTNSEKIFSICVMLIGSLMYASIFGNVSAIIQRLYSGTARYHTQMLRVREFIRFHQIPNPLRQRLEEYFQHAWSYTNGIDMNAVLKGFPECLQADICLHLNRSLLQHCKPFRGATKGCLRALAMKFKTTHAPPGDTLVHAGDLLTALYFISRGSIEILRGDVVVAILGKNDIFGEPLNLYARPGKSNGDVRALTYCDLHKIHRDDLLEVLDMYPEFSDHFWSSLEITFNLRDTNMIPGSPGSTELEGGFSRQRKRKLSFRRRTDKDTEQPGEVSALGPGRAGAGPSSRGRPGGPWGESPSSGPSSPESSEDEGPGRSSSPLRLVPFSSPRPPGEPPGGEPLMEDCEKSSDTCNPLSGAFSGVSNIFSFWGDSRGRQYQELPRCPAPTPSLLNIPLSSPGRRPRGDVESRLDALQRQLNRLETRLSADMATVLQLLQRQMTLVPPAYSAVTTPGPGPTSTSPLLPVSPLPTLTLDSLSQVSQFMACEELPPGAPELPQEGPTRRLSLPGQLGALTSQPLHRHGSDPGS
Sequence of Cytochrome P450 2C9 (Homo sapiens) (P11712 whole entry, looked up): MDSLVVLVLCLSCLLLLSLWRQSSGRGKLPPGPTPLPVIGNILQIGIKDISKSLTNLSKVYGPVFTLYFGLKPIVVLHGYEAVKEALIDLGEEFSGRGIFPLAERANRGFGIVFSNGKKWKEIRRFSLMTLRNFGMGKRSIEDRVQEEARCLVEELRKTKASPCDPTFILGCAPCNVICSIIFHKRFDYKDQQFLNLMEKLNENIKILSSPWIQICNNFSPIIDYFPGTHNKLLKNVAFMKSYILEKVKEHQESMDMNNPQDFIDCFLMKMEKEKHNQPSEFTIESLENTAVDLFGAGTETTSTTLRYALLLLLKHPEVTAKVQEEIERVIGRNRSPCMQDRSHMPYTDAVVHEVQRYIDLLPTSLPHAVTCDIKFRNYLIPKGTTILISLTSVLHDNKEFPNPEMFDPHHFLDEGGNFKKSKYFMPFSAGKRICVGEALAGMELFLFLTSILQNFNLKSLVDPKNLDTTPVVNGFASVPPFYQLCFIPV

Which results are given for `Cc1ccc(N(CCO)CCO)cc1`?
Potency [1]: 39.9 µM (active); Potency [2]: 31.7 µM (active); Potency [3]: inactive; Potency [4]: inactive

`COc1cc(NS(=O)(=O)c2ccc(N)cc2)nc(C)n1` was tested. Which Potency [1] did it give?
Its Potency is “inactive”.

What about the Potency [2] of the same compound?
The Potency was “inactive”.

And the Potency [4]?
The Potency was “inactive”.

Which Potency [1] does the source give for `O=S(=O)(O)CO` here?
The Potency was “inactive”.

What about the Potency [2] of the same compound?
Its Potency is 31.3 µM (active).

And the Potency [3]?
Its Potency is “inactive”.

What about the Potency [4] of the same compound?
Its Potency is “inactive”.

How did the Potency [1] turn out when `Cc1c(C2(c3cc(Br)c(O)c(Br)c3C)OS(=O)(=O)c3ccccc32)cc(Br)c(O)c1Br` was run?
Its Potency is 10.9 µM (active).

What about the Potency [2] of the same compound?
The Potency was 13.7 µM (active).

What about the Potency [3] of the same compound?
Its Potency is “inactive”.

And the Potency [4]?
Its Potency is 27.4 µM (active).

Which Potency [1] does the source give for `O=C1OC(=O)c2c(Br)c(Br)c(Br)c(Br)c21` here?
The Potency was “inactive”.

And the Potency [2]?
Its Potency is “inactive”.

And the Potency [3]?
The Potency was “inactive”.

And the Potency [4]?
Its Potency is “inactive”.

With `CCc1ccc(C)cc1` as the compound, how does the Potency [1] read?
The Potency was “inactive”.

What about the Potency [2] of the same compound?
Its Potency is “inactive”.

What about the Potency [4] of the same compound?
Its Potency is “inactive”.

With `CNS(=O)(=O)c1cc(C(=O)N2CCC(CCN3C4CCC3CC(n3c(C)nc5ccccc53)C4)(c3cccc(F)c3)CC2)c(Cl)cc1F` (stereo not drawn) as the compound, how does the Potency [1] read?
Its Potency is 17.8 µM (active).

And the Potency [2]?
The Potency was “inactive”.

And the Potency [4]?
Its Potency is “inactive”.

For `CCN(CC)C(=O)/C(C#N)=C/c1cc(O)c(O)c([N+](=O)[O-])c1`, which Potency [1] is on record?
Its Potency is 0.195 µM (active).

What about the Potency [3] of the same compound?
The Potency was “inactive”.

What about the Potency [4] of the same compound?
The Potency was “inactive”.

What does the source list for `CC(C)N(C)C`?
Potency [1]: inactive; Potency [3]: inactive; Potency [4]: inactive

Which Potency [1] does the source give for `CC(C)c1ccc(C#N)cc1` here?
The Potency was “inactive”.

What about the Potency [4] of the same compound?
The Potency was “inactive”.

How did the Potency [1] turn out when `CC(C)(O)CCc1ccccc1` was run?
The Potency was “inactive”.

And the Potency [3]?
The Potency was “inactive”.

And the Potency [4]?
The Potency was “inactive”.

What does the source list for `CCOCCC(=O)OCC`?
Potency [1]: inactive; Potency [3]: inactive; Potency [4]: inactive

With `Nc1nc(-c2ccc([N+](=O)[O-])cc2)cs1` as the compound, how does the Potency [2] read?
The Potency was 5.08 µM (active).

What about the Potency [3] of the same compound?
Its Potency is “inactive”.

For `COc1ccc(C2C(=O)c3ccccc3C2=O)cc1`, which Potency [2] is on record?
The Potency was “inactive”.

And the Potency [3]?
Its Potency is “inactive”.

`CC1CCCO1` (stereo not drawn) was tested. Which Potency [1] did it give?
Its Potency is “inactive”.

And the Potency [4]?
Its Potency is “inactive”.

For `CCCCCCCC/C=C/C(=O)O`, which Potency [1] is on record?
Its Potency is “inactive”.

And the Potency [3]?
The Potency was “inactive”.

What about the Potency [4] of the same compound?
The Potency was “inactive”.

Which Potency [1] does the source give for `O=C(O)c1cc(Cl)cc(Cl)c1O` here?
Its Potency is 28.3 µM (active).

What about the Potency [3] of the same compound?
The Potency was “inactive”.

What about the Potency [4] of the same compound?
Its Potency is “inactive”.

What does the source list for `COC(=O)CC(C(C)=O)C(=O)OC` (stereo not drawn)?
Potency [1]: 44.8 µM (active); Potency [3]: inactive; Potency [4]: inactive

With `CCCCCCCCCCCCCCCCCC(=O)OCC(CC)CCCC` (stereo not drawn) as the compound, how does the Potency [1] read?
The Potency was “inactive”.

And the Potency [4]?
The Potency was “inactive”.

Which Potency [1] does the source give for `Cc1ccc2c(c1)CCCN2` here?
Its Potency is 39.9 µM (active).

What about the Potency [3] of the same compound?
Its Potency is “inactive”.

And the Potency [4]?
Its Potency is “inactive”.

How did the Potency [1] turn out when `CCC1CCC(CCC(=O)O)C1` (stereo not drawn) was run?
Its Potency is 36.4 µM (active).

And the Potency [4]?
The Potency was “inactive”.

What does the source list for `BrC(Br)C(Br)Br`?
Potency [1]: inactive; Potency [4]: inactive

For `CC1C(C)(C)C2=C(C(=O)CCC2)C1(C)C` (stereo not drawn), which Potency [1] is on record?
The Potency was “inactive”.

And the Potency [4]?
Its Potency is “inactive”.

Which results are given for `CCCCCCOC(=O)CCCCC`?
Potency [1]: inactive; Potency [3]: inactive; Potency [4]: inactive

With `C=CC(=O)NC(C)C` as the compound, how does the Potency [1] read?
Its Potency is “inactive”.

And the Potency [4]?
Its Potency is “inactive”.

Which Potency [1] does the source give for `C=CCOC(=O)COCCC(C)C` here?
The Potency was “inactive”.

And the Potency [3]?
The Potency was “inactive”.

What about the Potency [4] of the same compound?
Its Potency is “inactive”.

For `COC(=O)Nc1nc2ccc(C(=O)C3CC3)cc2[nH]1`, which Potency [2] is on record?
Its Potency is 10.2 µM (active).

What about the Potency [3] of the same compound?
Its Potency is “inactive”.

With `Nc1ccn([C@H]2CS[C@@H](CO)O2)c(=O)n1` as the compound, how does the Potency [1] read?
Its Potency is “inactive”.

And the Potency [3]?
Its Potency is “inactive”.

And the Potency [4]?
The Potency was “inactive”.

Which results are given for `O=C(Nc1ccc(C(=O)O)c(O)c1)c1ccccc1`?
Potency [2]: inactive; Potency [3]: inactive

Which Potency [1] does the source give for `CC1CCc2nccnc21` (stereo not drawn) here?
The Potency was “inactive”.

And the Potency [4]?
The Potency was “inactive”.

How did the Potency [1] turn out when `CCCCCCC(O)CCCCCCCCCCC(=O)OC` (stereo not drawn) was run?
Its Potency is 35.6 µM (active).

And the Potency [4]?
The Potency was “inactive”.

For `CCCC(=O)OC(=O)CCC`, which Potency [1] is on record?
Its Potency is “inactive”.

And the Potency [3]?
Its Potency is “inactive”.

What about the Potency [4] of the same compound?
Its Potency is “inactive”.

Which results are given for `Cc1ccc(Cl)cc1N`?
Potency [2]: 10.2 µM (active); Potency [3]: inactive

Which Potency [2] does the source give for `CC(CN(CCN(CC(C)OCCO)CC(C)OCCO)CC(C)OCCO)OCCO` (stereo not drawn) here?
Its Potency is “inactive”.

And the Potency [3]?
The Potency was “inactive”.

How did the Potency [2] turn out when `Cc1oc(=O)oc1COC(=O)[C@@H]1N2C(=O)[C@@H](NC(=O)[C@H](N)c3ccccc3)[C@H]2SC1(C)C` was run?
Its Potency is “inactive”.

What about the Potency [3] of the same compound?
The Potency was “inactive”.

How did the Potency [1] turn out when `CCCOC(=O)c1c(Cl)c(Cl)c(Cl)c(Cl)c1C(=O)OCCC` was run?
Its Potency is 17.8 µM (active).

And the Potency [4]?
Its Potency is “inactive”.

`COc1cc(C(C)=O)ccc1OCCCN1CCC(c2noc3cc(F)ccc23)CC1` was tested. Which Potency [2] did it give?
The Potency was “inactive”.

Which Potency [1] does the source give for `CCCCCCCC(=O)Oc1c(Br)cc(C#N)cc1Br` here?
Its Potency is 39.8 µM (active).

And the Potency [4]?
Its Potency is “inactive”.

Which results are given for `COc1ccc(N)c([N+](=O)[O-])c1`?
Potency [2]: 8.94 µM (active); Potency [3]: inactive

`CCCCCCCC/C=C\CCCCCCCC(=O)OCCO` was tested. Which Potency [1] did it give?
The Potency was 18.8 µM (active).

What about the Potency [3] of the same compound?
Its Potency is “inactive”.

And the Potency [4]?
Its Potency is 13.3 µM (active).

With `CCC(C)(C)C(=O)O` as the compound, how does the Potency [1] read?
The Potency was “inactive”.

And the Potency [4]?
Its Potency is “inactive”.

With `CN1C(CSCC(F)(F)F)Nc2cc(Cl)c(S(N)(=O)=O)cc2S1(=O)=O` (stereo not drawn) as the compound, how does the Potency [2] read?
Its Potency is “inactive”.

Which Potency [1] does the source give for `CCN(CC)CC(=O)Nc1c(C)cccc1C(=O)OC` here?
The Potency was “inactive”.

What about the Potency [3] of the same compound?
The Potency was “inactive”.

And the Potency [4]?
The Potency was “inactive”.

`CNCc1ccc(NC(=O)c2c[nH]c3c2C(=O)CCC3)cc1` was tested. Which Potency [2] did it give?
Its Potency is 31.7 µM (active).

How did the Potency [1] turn out when `CCC(Cl)CC(Cl)C(Cl)C(Cl)C(Cl)C(C)Cl` (stereo not drawn) was run?
The Potency was 1.38 µM (active).

And the activity change, negative = inhibition [4]?
The activity change, negative = inhibition was 36.6% [at 23.6 µM].

How did the Potency [2] turn out when `CC(C)Cc1ccc(CC(=O)O)cc1` was run?
The Potency was “inactive”.

And the Potency [3]?
The Potency was “inactive”.

What about the Potency [4] of the same compound?
Its Potency is “inactive”.

Which Potency [3] does the source give for `CCCCOCCOC(=O)c1cccnc1` here?
Its Potency is “inactive”.

What does the source list for `CCN(CC)C(=O)N1CCN(C)CC1`?
Potency [3]: inactive; Potency [4]: inactive

For `CC(C)(C)S`, which Potency [3] is on record?
The Potency was “inactive”.

With `C=CC(=O)O` as the compound, how does the Potency [2] read?
The Potency was “inactive”.

What about the Potency [4] of the same compound?
Its Potency is “inactive”.

How did the Potency [4] turn out when `O=C(O)c1cccc(Oc2ccccc2)c1` was run?
The Potency was “inactive”.

`CC1=CC[C@@]23C[C@@H]1C(C)(C)[C@@H]2CC[C@H]3C` was tested. Which Potency [4] did it give?
Its Potency is 79.6 µM (active).
